Laboratory results from the supplement of paper PMC10849652.
The full data set covers some 7,900 targets. This sample favours those with a hit. About 0.6% of all pairs of compound and target were hits.

What was measured:
Test in all cases: log2 fold change, soluble protein after heating vs DMSO (PISA); higher = thermal stabilisation; K562 cells, 10 uM, 30 min; active = over 0.2 and 3.5 SD of the protein, either way, in both replicates (recomputed)
[1] = compound: C1=CC=C(C=C1)[C@H](COC2=CC3=C(C=C2)NC(=O)N3)NC(=O)C4=CC=CN(C4=O)CC5=CC(=C(C=C5)F)F
Summary of the method: (§1)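 Quantification of soluble protein used TMTpro 16plex LC-MS/MS, with channel sums equalised. Samples were the supernatant after 21,000xg for 90 min of pooled aliquots from K562 cells (2×10^6 cells/mL) treated with 10 μM compound for 30 min, heated for 3 min over 48°C-58°C, and extracted in PBS with 0.5% NP-40 at 4°C. Values, from duplicates, describe thermal stability against control samples on a log2 fold-change scale.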

[2] = compound: CC1=C(SC2=C1C(=N[C@H](C3=NN=C(N32)C)CC(=O)N)C4=CC=C(C=C4)Cl)C
Summary of the method: as §1

[3] = compound: CC1=C2C(=CC=C1)N=C(N(C2=O)C3=CC=CC=C3C)CN4C=NC5=C(N=CN=C54)N
Summary of the method: as §1

[4] = compound: Cc1sc2c(c1C)C(c1ccc(Cl)cc1)=N[C@@H](CC(=O)OC(C)(C)C)c1nnc(C)n1-2
Summary of the method: as §1

[5] = compound: c1ccc([C@@H]2C[C@H]2NC2CCNCC2)cc1
Summary of the method: as §1

Measured: log2 fold change

DLD (UniProt P09622)
inactive: [1] 0.016 | [2] 0.006 | [3] -0.005 | [4] -0.016 | [5] 0.044

CTSL (UniProt P07711)
UniProt P07711, sequence (P07711 whole entry, looked up): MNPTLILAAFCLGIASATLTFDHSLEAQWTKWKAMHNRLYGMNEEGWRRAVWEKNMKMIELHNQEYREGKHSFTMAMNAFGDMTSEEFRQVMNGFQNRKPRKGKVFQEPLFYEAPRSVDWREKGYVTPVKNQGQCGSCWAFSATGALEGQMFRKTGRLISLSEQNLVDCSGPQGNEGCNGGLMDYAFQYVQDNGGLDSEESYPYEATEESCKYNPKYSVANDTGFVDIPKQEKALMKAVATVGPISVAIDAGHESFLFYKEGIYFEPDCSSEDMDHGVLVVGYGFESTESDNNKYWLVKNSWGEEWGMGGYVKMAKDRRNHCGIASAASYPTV
inactive: [1] -0.017 | [2] -0.07 | [3] 0.015 | [4] 0.031 | [5] 0.104

FAM117A (UniProt Q9C073)
inactive: [1] -0.004 | [2] 0.057 | [3] 0.027 | [4] 0.01 | [5] 0.012

CTSV (UniProt O60911)
inactive: [1] -0.02 | [2] -0.087 | [3] 0.021 | [4] -0.065 | [5] 0.005

FAM118B (UniProt Q9BPY3)
UniProt Q9BPY3, sequence (Q9BPY3 whole entry, looked up): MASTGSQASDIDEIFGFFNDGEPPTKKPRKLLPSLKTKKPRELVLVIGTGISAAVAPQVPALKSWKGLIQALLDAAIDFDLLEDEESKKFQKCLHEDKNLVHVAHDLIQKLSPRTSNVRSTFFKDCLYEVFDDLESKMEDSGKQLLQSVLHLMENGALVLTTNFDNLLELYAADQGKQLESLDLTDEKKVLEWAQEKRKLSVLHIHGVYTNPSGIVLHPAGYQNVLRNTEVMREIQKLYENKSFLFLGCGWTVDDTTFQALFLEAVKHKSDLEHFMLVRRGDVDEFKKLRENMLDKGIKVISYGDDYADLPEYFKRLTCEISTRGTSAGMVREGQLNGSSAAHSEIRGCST
inactive: [1] -0.276 | [2] -0.01 | [3] 0.208 | [4] -0.019 | [5] -0.009

DNAH10 (UniProt Q8IVF4)
inactive: [1] 0.09 | [2] 0.103 | [3] 0.062 | [4] -0.131 | [5] 0.031

EFCAB14 (UniProt O75071)
UniProt O75071, sequence (O75071 whole entry, looked up): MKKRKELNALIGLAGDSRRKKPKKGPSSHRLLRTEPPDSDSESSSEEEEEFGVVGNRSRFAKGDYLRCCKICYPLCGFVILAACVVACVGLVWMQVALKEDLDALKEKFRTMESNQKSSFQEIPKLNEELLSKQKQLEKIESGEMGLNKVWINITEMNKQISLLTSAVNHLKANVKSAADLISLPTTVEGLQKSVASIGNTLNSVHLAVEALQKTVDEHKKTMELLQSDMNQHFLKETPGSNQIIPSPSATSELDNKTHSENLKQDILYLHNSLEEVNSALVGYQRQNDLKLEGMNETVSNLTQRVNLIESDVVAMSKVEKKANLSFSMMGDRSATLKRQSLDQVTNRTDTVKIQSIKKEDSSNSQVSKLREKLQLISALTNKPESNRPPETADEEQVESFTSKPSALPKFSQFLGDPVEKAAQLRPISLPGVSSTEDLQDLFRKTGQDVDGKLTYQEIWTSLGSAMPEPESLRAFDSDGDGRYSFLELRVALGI
active: [2] -0.293
inactive: [1] 0.045 | [3] 0.016 | [4] 0.018 | [5] 0.321

EIF4A1 (UniProt P60842)
UniProt P60842, sequence (P60842 whole entry, looked up): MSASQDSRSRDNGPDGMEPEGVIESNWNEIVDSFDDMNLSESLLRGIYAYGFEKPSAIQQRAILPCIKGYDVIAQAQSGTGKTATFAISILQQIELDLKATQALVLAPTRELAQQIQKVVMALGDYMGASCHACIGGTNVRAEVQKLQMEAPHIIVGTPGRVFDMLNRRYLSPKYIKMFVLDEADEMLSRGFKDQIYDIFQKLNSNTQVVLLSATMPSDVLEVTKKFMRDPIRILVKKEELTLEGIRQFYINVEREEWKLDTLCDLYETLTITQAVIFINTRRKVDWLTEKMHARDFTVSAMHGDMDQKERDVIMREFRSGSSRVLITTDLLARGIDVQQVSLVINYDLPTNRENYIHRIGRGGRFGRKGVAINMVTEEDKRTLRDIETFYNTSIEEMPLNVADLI
inactive: [1] -0.043 | [2] 0.096 | [3] 0.05 | [4] -0.005 | [5] -0.042

DNAH5 (UniProt Q8TE73)
inactive: [1] 0.074 | [2] 0.023 | [3] 0.08 | [4] 0.139 | [5] 0.062

EVC2 (UniProt Q86UK5)
UniProt Q86UK5, sequence (Q86UK5 whole entry, looked up): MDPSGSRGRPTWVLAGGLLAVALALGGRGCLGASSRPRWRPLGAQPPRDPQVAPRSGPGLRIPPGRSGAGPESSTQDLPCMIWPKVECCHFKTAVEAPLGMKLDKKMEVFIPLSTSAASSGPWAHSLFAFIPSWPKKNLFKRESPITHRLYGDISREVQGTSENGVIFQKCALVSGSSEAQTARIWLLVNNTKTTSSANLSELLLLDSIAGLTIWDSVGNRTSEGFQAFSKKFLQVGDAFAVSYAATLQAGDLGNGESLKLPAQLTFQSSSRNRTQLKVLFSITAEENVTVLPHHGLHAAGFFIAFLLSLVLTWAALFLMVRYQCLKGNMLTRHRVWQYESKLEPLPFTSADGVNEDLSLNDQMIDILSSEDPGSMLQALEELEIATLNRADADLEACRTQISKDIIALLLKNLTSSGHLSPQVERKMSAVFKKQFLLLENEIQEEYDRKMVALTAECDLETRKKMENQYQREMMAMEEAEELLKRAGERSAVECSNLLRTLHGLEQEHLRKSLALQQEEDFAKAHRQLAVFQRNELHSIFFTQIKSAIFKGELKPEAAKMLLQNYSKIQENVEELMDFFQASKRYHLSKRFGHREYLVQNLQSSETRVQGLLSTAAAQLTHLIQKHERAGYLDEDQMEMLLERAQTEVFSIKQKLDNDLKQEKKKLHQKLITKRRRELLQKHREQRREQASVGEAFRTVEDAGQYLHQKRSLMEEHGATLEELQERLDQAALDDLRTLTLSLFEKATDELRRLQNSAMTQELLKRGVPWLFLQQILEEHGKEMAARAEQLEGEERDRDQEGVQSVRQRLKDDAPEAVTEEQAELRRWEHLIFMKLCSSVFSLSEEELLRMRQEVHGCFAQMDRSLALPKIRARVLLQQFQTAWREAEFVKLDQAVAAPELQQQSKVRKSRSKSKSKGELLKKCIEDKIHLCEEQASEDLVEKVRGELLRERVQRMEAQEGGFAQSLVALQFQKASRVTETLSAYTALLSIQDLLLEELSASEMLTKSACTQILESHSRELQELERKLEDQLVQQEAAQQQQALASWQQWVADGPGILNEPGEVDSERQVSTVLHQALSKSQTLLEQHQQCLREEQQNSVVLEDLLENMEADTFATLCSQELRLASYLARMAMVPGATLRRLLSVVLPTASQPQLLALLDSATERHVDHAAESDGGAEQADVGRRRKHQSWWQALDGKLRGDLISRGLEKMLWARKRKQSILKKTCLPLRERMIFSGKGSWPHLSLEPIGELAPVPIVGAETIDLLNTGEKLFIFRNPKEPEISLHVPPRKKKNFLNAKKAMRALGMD
inactive: [1] -0.064 | [2] -0.044 | [3] -0.141 | [4] 0.021 | [5] 0.081

EXOC8 (UniProt Q8IYI6)
inactive: [1] -0.004 | [2] 0.029 | [3] 0.03 | [4] 0.006 | [5] -0.051

EHBP1L1 (UniProt Q8N3D4)
inactive: [1] -0.016 | [2] 0.065 | [3] 0.052 | [4] -0.022 | [5] -0.051

DNM2 (UniProt P50570)
inactive: [1] -0.023 | [2] 0.044 | [3] 0.078 | [4] -0.027 | [5] -0.036

ERLIN2 (UniProt O94905)
UniProt O94905, sequence (O94905 whole entry, looked up): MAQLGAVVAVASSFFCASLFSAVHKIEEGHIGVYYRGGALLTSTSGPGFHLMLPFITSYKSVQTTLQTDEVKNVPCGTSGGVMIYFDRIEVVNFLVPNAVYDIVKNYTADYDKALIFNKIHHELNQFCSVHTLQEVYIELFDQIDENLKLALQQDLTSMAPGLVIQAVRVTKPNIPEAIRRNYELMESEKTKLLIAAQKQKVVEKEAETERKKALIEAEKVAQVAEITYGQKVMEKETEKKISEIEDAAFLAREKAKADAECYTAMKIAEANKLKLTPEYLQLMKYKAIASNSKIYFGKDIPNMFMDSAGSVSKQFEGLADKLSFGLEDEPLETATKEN
inactive: [1] -0.025 | [2] -0.048 | [3] -0.038 | [4] 0.006 | [5] -0.044

DHX40 (UniProt Q8IX18)
UniProt Q8IX18, sequence (Q8IX18 whole entry, looked up): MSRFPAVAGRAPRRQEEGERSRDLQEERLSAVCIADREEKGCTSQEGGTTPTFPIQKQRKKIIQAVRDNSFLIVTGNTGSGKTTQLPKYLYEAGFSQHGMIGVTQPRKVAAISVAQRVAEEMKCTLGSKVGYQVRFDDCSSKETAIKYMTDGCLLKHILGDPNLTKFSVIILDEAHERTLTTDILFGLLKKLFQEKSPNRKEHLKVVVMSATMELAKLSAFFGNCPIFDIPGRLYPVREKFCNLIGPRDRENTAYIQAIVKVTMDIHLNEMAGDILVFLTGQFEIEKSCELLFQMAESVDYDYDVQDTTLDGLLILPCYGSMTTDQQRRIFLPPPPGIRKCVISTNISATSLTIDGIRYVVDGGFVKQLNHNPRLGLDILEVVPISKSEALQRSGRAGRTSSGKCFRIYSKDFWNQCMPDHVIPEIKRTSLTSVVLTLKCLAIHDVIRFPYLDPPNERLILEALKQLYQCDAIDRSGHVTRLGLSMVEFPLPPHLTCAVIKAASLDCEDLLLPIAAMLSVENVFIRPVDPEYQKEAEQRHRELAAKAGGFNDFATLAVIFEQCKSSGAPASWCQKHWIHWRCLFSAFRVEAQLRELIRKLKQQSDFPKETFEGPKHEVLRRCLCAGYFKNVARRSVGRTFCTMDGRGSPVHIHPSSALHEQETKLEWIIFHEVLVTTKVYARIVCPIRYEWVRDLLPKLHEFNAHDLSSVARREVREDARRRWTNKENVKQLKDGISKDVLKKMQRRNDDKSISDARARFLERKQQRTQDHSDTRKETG
inactive: [1] 0.026 | [2] 0.101 | [3] 0.072 | [4] 0.093 | [5] -0.022

DHRS1 (UniProt Q96LJ7)
inactive: [1] 0.241 | [2] 0.015 | [3] 0.216 | [4] 0.321 | [5] 0.013

DCUN1D1 (UniProt Q96GG9)
UniProt Q96GG9, sequence (Q96GG9 whole entry, looked up): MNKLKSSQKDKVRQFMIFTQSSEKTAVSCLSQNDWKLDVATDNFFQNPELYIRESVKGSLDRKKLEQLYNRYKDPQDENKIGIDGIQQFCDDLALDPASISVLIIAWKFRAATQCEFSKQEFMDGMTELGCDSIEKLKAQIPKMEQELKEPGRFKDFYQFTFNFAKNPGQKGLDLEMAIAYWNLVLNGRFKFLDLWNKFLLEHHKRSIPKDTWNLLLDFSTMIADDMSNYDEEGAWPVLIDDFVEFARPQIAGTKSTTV
inactive: [1] -0.011 | [2] 0.064 | [3] 0.073 | [4] -0.033 | [5] 0.003

DDB1 (UniProt Q16531)
inactive: [1] 0.023 | [2] -0.003 | [3] 0.01 | [4] 0 | [5] 0.016

DNAJB12 (UniProt Q9NXW2)
UniProt Q9NXW2, sequence (Q9NXW2 whole entry, looked up): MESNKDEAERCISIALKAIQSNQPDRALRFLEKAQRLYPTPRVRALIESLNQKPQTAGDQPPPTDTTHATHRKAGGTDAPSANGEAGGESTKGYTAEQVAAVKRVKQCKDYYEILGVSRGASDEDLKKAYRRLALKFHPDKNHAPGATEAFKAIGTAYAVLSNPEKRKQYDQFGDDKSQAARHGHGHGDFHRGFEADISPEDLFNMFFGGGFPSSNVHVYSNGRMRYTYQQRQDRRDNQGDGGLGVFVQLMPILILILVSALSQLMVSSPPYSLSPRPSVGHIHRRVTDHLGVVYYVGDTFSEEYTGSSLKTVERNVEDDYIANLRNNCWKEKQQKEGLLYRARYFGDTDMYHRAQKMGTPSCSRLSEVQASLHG
inactive: [1] -0.044 | [2] 0.027 | [3] 0.081 | [4] -0.011 | [5] 0.011

FAM117B (UniProt Q6P1L5)
inactive: [2] 0.283 | [3] 0.116 | [4] -0.097 | [5] -0.024

DYNC1I2 isoform 2 (UniProt Q13409)
inactive: [1] 0.028 | [2] -0.059 | [4] -0.068 | [5] 0.14

CTSS (UniProt P25774)
UniProt P25774, sequence (P25774 whole entry, looked up): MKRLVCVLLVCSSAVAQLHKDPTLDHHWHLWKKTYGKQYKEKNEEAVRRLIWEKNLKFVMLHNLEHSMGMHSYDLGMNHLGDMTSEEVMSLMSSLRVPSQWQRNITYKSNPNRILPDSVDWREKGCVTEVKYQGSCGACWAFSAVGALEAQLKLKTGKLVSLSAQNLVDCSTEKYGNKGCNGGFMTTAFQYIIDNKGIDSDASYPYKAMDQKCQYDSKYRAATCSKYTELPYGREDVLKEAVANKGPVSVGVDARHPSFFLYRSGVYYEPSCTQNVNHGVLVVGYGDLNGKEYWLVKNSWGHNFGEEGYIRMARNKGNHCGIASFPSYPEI
inactive: [2] -0.004 | [3] -0.033 | [4] -0.192 | [5] 0.037

EEF1D isoform 3 (UniProt P29692)
inactive: [4] -0.694
